# Source: PubChem BioAssay (NCATS)
# Activity calls are given as the source filed them. Calls follow the shape of the dose curve; as a rule, active = well fitted curve in the direction sought with a large enough effect; inconclusive = small, poorly fitted or top-dose-only effect, or another doubt; inactive = no such curve, though single readings can be large or run the other way.
# Target: Alpha-galactosidase (Coffea arabica) (UniProt Q42656)
# Assay: Counterscreen for Glucocerebrosidase Inhibitors: qHTS Assay for Coffee Bean alpha-Galactosidase at pH 4.5 (AID 957);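 also: plate controls were enzyme alone for no effect and no enzyme for full effect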
# Details: purified coffee bean alpha-galactosidase, fluorogenic substrate; series mostly up to 76.9 µM; activity change, negative = inhibition: at the top concentration
# Summary of the method: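 Fluorogenic read-out: 4-methylumbelliferone at Ex 365/Em 440 nm after NaOH/glycine stop (pH 10). Enzyme 2 nM, 4-MU-alpha-galactoside 80 uM, citrate buffer pH 4.5, 20 min RT; normalized to no-enzyme and enzyme controls.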
# Chain of Alpha-galactosidase (Coffea arabica) (Q42656 whole entry, looked up): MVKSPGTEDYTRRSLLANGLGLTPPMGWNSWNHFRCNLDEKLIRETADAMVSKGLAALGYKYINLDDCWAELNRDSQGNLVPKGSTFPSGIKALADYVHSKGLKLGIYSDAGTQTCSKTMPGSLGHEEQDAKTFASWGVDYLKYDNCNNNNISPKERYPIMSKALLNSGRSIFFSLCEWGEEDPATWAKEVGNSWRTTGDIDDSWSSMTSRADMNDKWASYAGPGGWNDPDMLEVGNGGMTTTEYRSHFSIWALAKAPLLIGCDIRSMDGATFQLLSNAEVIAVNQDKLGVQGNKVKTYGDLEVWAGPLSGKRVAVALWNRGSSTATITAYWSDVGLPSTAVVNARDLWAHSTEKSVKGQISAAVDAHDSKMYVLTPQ
row,Compound,"activity change, negative = inhibition"
1,COC(=O)Nc1nc2ccc(C(=O)c3cccs3)cc2[nH]1,-3.94% (inactive)
2,N=c1nc(N2CCCCC2)cc(N)n1O,3.33% (inactive)
3,CCCN(CCC)CCc1cccc2c1CC(=O)N2,-2.89% (inactive)
4,CN1CCC[C@@H]1CCO[C@](C)(c1ccccc1)c1ccc(Cl)cc1,-5.35% (inactive)
5,OCCN1CCN(CCCN2c3ccccc3Sc3ccc(C(F)(F)F)cc32)CC1,-5.43% (inactive)
6,NC(=O)NO,3.22% (inactive)
7,CN[C@H]1CC[C@@H](c2ccc(Cl)c(Cl)c2)c2ccccc21,-1.65% (inactive)
8,Clc1ccc(C(c2ccccc2Cl)C(Cl)Cl)cc1 (centres undefined),-2.22% (inactive)
9,NS(=O)(=O)Cc1noc2ccccc12,2.5% (inactive)
10,O=c1[nH]cc(F)c(=O)[nH]1,0.37% (inactive)
11,CC[N+](C)(C)c1cccc(O)c1,-2.86% (inactive)
12,COc1cc(Cc2cnc(N)nc2N)cc(OC)c1OC,-1.43% (inactive)
13,CC(C)[N+](C)(CCOC(=O)C1c2ccccc2Oc2ccccc21)C(C)C,-0.902% (inactive)
14,O=C(c1ccc(OCCN2CCCCC2)cc1)c1c(-c2ccc(O)cc2)sc2cc(O)ccc12,-5.79% (inactive)
15,CCC1(c2ccccc2)C(=O)NCNC1=O,-1.05% (inactive)
16,CN(C)CC/C=C1\c2ccccc2COc2ccccc21,-3.23% (inactive)
17,CN(C)CCCN1c2ccccc2CCc2ccc(Cl)cc21,-5.04% (inactive)

row,Compound,"activity change, negative = inhibition"
1,CN(Cc1cnc2nc(N)nc(N)c2n1)c1ccc(C(=O)N[C@@H](CCC(=O)O)C(=O)O)cc1,0.997% (inactive)
2,CCN(CC)C(=S)SSC(=S)N(CC)CC,-4.34% (inactive)
3,CN(C)CCCN1c2ccccc2Sc2ccc(Cl)cc21,-6.46% (inactive)
4,CC1=NS(=O)(=O)c2cc(Cl)ccc2N1,0.0065% (inactive)
5,CNCCCC1c2ccccc2C=Cc2ccccc21,-0.859% (inactive)
6,C[C@](N)(Cc1ccc(O)c(O)c1)C(=O)O,-3.19% (inactive)
7,Nc1nnc(-c2cccc(Cl)c2Cl)c(N)n1,3.28% (inactive)
8,OCCN1CCN(CCCN2c3ccccc3Sc3ccc(Cl)cc32)CC1,0.188% (inactive)
9,CN1CCN(CCCN2c3ccccc3Sc3ccc(Cl)cc32)CC1,-0.79% (inactive)
10,O=C(CCCN1CCC(O)(c2ccc(Cl)cc2)CC1)c1ccc(F)cc1,-1.98% (inactive)
11,O=C1NC(=O)C(c2ccccc2)(c2ccccc2)N1,2.71% (inactive)
12,CCN(CC)CCNC(=O)c1cc(Cl)c(N)cc1OC,-2.61% (inactive)
13,Nc1nc2c(ncn2COCCO)c(=O)[nH]1,1.55% (inactive)
14,CCCCc1oc2ccccc2c1C(=O)c1cc(I)c(OCCN(CC)CC)c(I)c1,-7.33% (inactive)
15,CC(=O)CCCCn1c(=O)c2c(ncn2C)n(C)c1=O,2.02% (inactive)
16,NNc1nncc2ccccc12,0.127% (inactive)
17,COC(=O)[C@H]1[C@H]2C[C@@H]3c4[nH]c5cc(OC)ccc5c4CCN3C[C@H]2C[C@@H](OC(=O)c2cc(OC)c(OC)c(OC)c2)[C@@H]1OC,-8.74% (inactive)
